Reference: ChEMBL document CHEMBL3988442, “University of Dundee, Small-Polar-MMV Screening Library” (2021)
In all, about 48,000 compounds went through this assay and about 13,000 (27%) showed an effect of 50% or more. Some of the results follow.

Test system: Wolbachia pipientis
Test: Anti-Wolbachia Cell-Based Screen
Format: functional
Design: scale not given: in the data most compounds retested in dose-response had high values
Conditions: 5 µM

Structure (SMILES)	Percent Effect
Cn1cc(S(=O)(=O)NCC2CCN(C(=O)Oc3ccccc3)CC2)cn1	-5.514%
Cc1cc(Cl)c2c(c1)C1(NC(=O)c3cccnc3N1)C(=O)N2 (centres undefined)	-1.916%
CC(C)Nc1ncnc2c1CCN(Cc1nccn1C)CC2.O=C(O)C(F)(F)F.O=C(O)C(F)(F)F	-25.56%
COCC(=O)N[C@H](C)c1c(-c2ccc(Cl)cc2)noc1C(=O)O	-3.12%
COCCO[C@H]1CCN(c2ccc(C)nn2)[C@H]1Cc1cnn(C)c1	102.2%
c1ccc2c(N3CCCCC3Cn3cncn3)ncnc2c1 (centres undefined)	-5.98%
Cn1c(=O)[nH]c(=O)n2c(CC(=O)Nc3ccc(Cl)c(Cl)c3)cnc12	103.6%
O=C(c1cc[nH]n1)N1CCN(C(c2ccccc2)C(F)(F)F)CC1 (centres undefined)	48.39%
NC(=O)c1ccc(OCC(=O)NC2CCc3c(F)cccc32)cc1 (centres undefined)	-9.741%
Cc1ccc(CN2CCN(c3ncccc3Cl)CC2CCO)cc1 (centres undefined)	-15.14%
CCn1ncc2c1C(COCC1CC1)CN(c1ccc(C)nn1)C2.O=C(O)C(F)(F)F.O=C(O)C(F)(F)F (centres undefined)	84.42%
Cc1ccc(NC2CCN(C(=O)c3cccn3C)CC2)nn1	4.199%
Cc1cn2c(n1)CCC(NC(=O)c1ccc(CS(C)(=O)=O)cc1)C2 (centres undefined)	1.181%
CC(C)c1cc(C(=O)N2CCNCC2C(=O)NCc2ccncc2)on1 (centres undefined)	-12.97%
O=C(O)C(F)(F)F.O=C(c1cccnc1)N1CCC2(CCN(C(=O)N3CCCC3)CC2)C1	121.5%
CS(=O)(=O)c1nnc(NC(=O)CCc2cc(F)ccc2F)[nH]1	-16.39%
CC(=O)NC(C(=O)N(C)Cc1nnc2n1CCC2)C(C)C (centres undefined)	2.941%
Cc1ncc(CNC2CCc3nc(C(C)C)nn3C2)s1 (centres undefined)	101%
Cc1noc(C)c1CN(C)Cc1csc(-c2ccccc2F)n1	6.793%
Cc1ccc(C(=O)N2CC(=O)N(Cc3cccs3)CC(O)C2)cc1 (centres undefined)	76.19%
Cl.Fc1cccc(F)c1Cn1c(C2CCNCC2)cc2cccnc21	115.5%
CC(CNC(=O)c1cccc(-n2cccn2)n1)Cn1ccnc1 (centres undefined)	-7.743%
Cc1ncsc1C(=O)N1CCN(Cc2cscn2)CC1	129.9%

Structure (SMILES)	Percent Effect
CN(C)CCOc1cccc(CN2CCCC3(C2)CN(C)C(=O)O3)c1 (centres undefined)	103.2%
O=C(O)C(F)(F)F.O=C(O)C(F)(F)F.O=C(O)c1c(-c2cncnc2)ncc2c1CCN(Cc1ccco1)C2	112.5%
CC(C)n1nccc1NC(=O)NCCc1nc2ccc(F)cc2n1C	-24.15%
COc1ncc(C2(O)CCN(Cc3ccc(F)c(F)c3)CC2)c(OC)n1.Cl	122.5%
COC[C@]12COC[C@H]1CN(S(=O)(=O)c1cccnc1)C2	6.326%
O=C(O)C(F)(F)F.O=S(=O)(NCC1OCCc2cn(CC3CCOCC3)nc21)C1CC1 (centres undefined)	-11.9%
CC(C)Cc1cc(NC(=O)c2ccc(=O)[nH]n2)n(C)n1	9.079%
Cc1cccc(NCc2nn(C)c(=O)[nH]2)c1	-1.788%
Cc1csc(CN(C)C(=O)Nc2cc(F)cc(N3CCCC3)c2)n1	1.916%
O=C(O)C(F)(F)F.c1ccc2c(c1)N(CC1CCOC1)CC21CCN(c2cnccn2)CC1 (centres undefined)	103.7%
c1ccc2sc(CN3CCOC(Cn4cncn4)C3)nc2c1 (centres undefined)	-2.125%
O=C(CCc1ccsc1)N1CCC(n2cc(CO)nn2)CC1	-0.2022%
COCCN1C[C@@H](C)[C@@]2(COCCN(C(=O)c3cnc(C)cn3)C2)C1.O=C(O)C(F)(F)F	-26.1%
Cn1cc(CN2CCC(F)(F)C3(CCN(c4cccc(F)c4)C3)C2)cn1 (centres undefined)	120.4%
Cc1cccc(C2CCCCN2C(=O)CCCS(C)(=O)=O)c1C (centres undefined)	-5.265%
Cc1ccc(N2CC[C@@]3(O)CCN(S(C)(=O)=O)C[C@H]3C2)nn1	-14.46%
Cc1nsc(N2CCc3sccc3C2)n1	15.05%
CC(C)N(C)[C@@H]1CCN(Cc2ccoc2)[C@H]1Cc1ccccc1	-14.75%
COCCN1C(=O)CO[C@H]2CN(Cc3ccccc3OC)C[C@H]21	-3.474%
O=C(c1cc[nH]n1)N1CCc2ccc(S(=O)(=O)N3CCOCC3)cc2C1	111.1%
CN(C)Cc1cc(=O)n2c(n1)CN(CC1CC1)CCC2	1.173%
COc1ncccc1NC(=O)C1CCS(=O)(=O)C1 (centres undefined)	1.624%
Cc1ccc(S(=O)(=O)N2CCN(Cc3ccncc3)CC2)c(Cl)c1	109.7%

Structure (SMILES)	Percent Effect
Cn1ccnc1-c1ccccc1C(=O)N1CCc2c(nc(N)[nH]c2=O)C1	1.911%
O=C(COc1ccccc1Cl)N1CCCC(n2ccnc2)C1 (centres undefined)	92.71%
CCC(=O)N1CCc2[nH]cnc2C12CCN(C1CCOCC1)CC2	-8.971%
CCN(C)c1ccc(CNS(=O)(=O)CC2CCCO2)cc1F (centres undefined)	-7.103%
N#Cc1ccccc1C(=O)N1C[C@H](CO)C[C@H](CN2CCCC2)C1	4.936%
Cc1cccc(NC(=O)C2CCCN2C(=O)c2ccco2)c1C (centres undefined)	-37.39%
O=C(COc1ccccc1)NS(=O)(=O)Cc1ccccc1	9%
c1cnc(N2C[C@H](OCC3CCOCC3)[C@H]3COC[C@H]32)nc1	-13.81%
c1cc(CN2CCOC[C@H]2c2nc(-c3ccncc3)c[nH]2)ccn1	-7.2%
CN1CCN(Cc2c[nH]cn2)CC12CCC(=O)N(CC1CC1)CC2 (centres undefined)	-17.33%
O=S(=O)(C1CC1)N1CCc2ncnc(-c3ccc(F)cc3)c2CC1	10.52%
CCOC(=O)C1CN(S(=O)(=O)C2CC2)Cc2ncn(CC)c21 (centres undefined)	-2.058%
N#Cc1cc(NC(=O)c2ccccc2)ccc1N1CCC(O)CC1	8.386%
CCCc1noc(CCC(=O)N2CCCC2c2ccsc2)n1 (centres undefined)	2.757%
CCC(=O)N(C)Cc1cccc(OC(C)C)c1	-5.096%
CCOCC(=O)NCC1Cn2nnc(-c3cccc(F)c3)c2CO1 (centres undefined)	-1.189%
COc1ccccc1CNC(C)c1ccc(-n2ccnc2)cc1.Cl (centres undefined)	2.759%
CCC[C@H]1CN(CCS(C)(=O)=O)C[C@@H]1NC(=O)c1cc(CC)on1	21.57%
CC(NC(=O)N(C)Cc1ccncc1)c1nncn1C (centres undefined)	2.48%
Cc1n[nH]c(C)c1CCNC(=O)C1CCCN(Cc2ccco2)C1 (centres undefined)	-10.07%
CN(C)S(=O)(=O)N1C[C@@H]2CC[C@H](C1)N(C/C=C/c1ccc(F)cc1)C2	19.59%
CC(C)C(C(=O)N1CCCN(c2cccnn2)CC1)n1cncn1 (centres undefined)	101.3%
CC1(C)CNC(=O)c2nc(CCCN3CCCC3)[nH]c2C1	-5.112%
